Screening data (PubChem BioAssay)
In the library only some 4.6% were active in any assay of this set; here they are far more common.
DAX1 inh-1: blocks DAX1 repression of SF-1 activated StAR promoter; HEK293T StAR-luciferase reporter, SF-1/DAX-1 repression relief; inhibition, % at 6.8 µM; 370,000 tested, 1.1% active; AID 652010;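 active = inhibition above the mean over all tested compounds plus 3 SD, cut at about 3.6% in these data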;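 also: 0% = DAX-1 cells with DMSO and 100% = cells lacking DAX-1 with DMSO; higher inhibition means more luminescence from relief of DAX-1 repression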
Wee1 degr inh: human Wee1 degradation inhibition, primary screen; P30291; HeLa Luc-Wee1K328M stability, luciferase luminescence; 100% = proteasome inhibitor MG132 effect; reporter increase, % at 5 µM; 220,000 tested, 1.2% active;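 active = activation above the mean of all tested compounds plus 3 SD, set per screening run, cut at about 8.8% in these data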;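 also: cells exposed to compound for 20 h before luminescence read; 0% = DMSO alone and 100% = MG132 at 30 µM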
ssDAF12 agonist: activates DAF-12 receptor from parasite S. stercoralis; HEK293 ssDAF-12/GRIP1 lit1-tk-luc reporter, luminescence; % of 3 µM dafachronic acid response; activation, % at 6.8 µM; 370,000 tested, 1% active; AID 652126;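 active = activation above the mean over all tested compounds plus 3 SD, cut at about 0.9% in these data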;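 also: 0% = DMSO-only wells and 100% = 3 µM delta7-dafachronic acid wells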
hcDAF12 agonist: activates DAF-12 receptor from parasite H. contortus. 370,000 tested, 1.4% active. activation, % at 6.8 µM. HEK293 hcDAF-12 lit1-tk-luc reporter, luminescence; 0% DMSO, 100% Δ7-dafachronic acid;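 active = activation above the mean of all tested compounds plus 3 SD, cut at about 5.5% in these data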;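 also: 100% = response to 3 µM Δ7-dafachronic acid high control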
hgDAF12 agonist: agonists of H. glycines DAF-12 nuclear receptor; 370,000 tested, 1.8% active; activation, % at 6.8 µM; HEK293 GAL4-hgDAF12 UAS-luciferase reporter, agonist luminescence; normalized to butyrate control;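 active = activation above a cutoff set at the mean of all screened compounds plus 3 SD, cut at about 10% in these data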;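 also: 0% = DMSO wells and 100% = sodium butyrate wells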
DAX1 inh-2: inhibitors of human orphan nuclear receptor DAX1 (NR0B1); inhibition, % at 6.75 µM; AID 504766; HEK293 Gal4-DAX1 luciferase reporter, luminescence; 340,000 tested, 0.99% active; P51843;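 active = inhibition above the mean over all tested compounds plus 3 SD, cut at about 4.2% in these data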;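 also: 0% = DAX1-transfected cells with DMSO and 100% = empty-vector control cells with DMSO; inhibition shows as a rise in luminescence from relieved DAX1 repression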
Target sequence (P51843 207-470 limits assumed): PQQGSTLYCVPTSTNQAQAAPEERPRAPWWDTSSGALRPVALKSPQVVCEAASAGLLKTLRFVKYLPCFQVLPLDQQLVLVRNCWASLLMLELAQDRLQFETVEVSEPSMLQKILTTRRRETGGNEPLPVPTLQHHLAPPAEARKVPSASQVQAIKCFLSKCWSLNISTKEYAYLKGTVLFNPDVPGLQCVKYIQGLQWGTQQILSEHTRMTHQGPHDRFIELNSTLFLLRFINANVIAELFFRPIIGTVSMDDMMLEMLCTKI
LXRb hcDAF ctr: counter-screen for hcDAF-12 agonists: agonists of human LXR-beta | activation, % at 6.8 µM | AID 743027 | shares compounds with hcDAF12 agonist | 3,400 tested, under 10 active | HEK293 Gal4-LXR tk-luc reporter, luminescence, 24 h; normalized: DMSO 0%, positive control 100%;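 active = mean percent activation of the reporter above a cutoff set as the average over tested compounds plus their standard deviation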
hcDAF12 conf: hcDAF-12 agonism, confirmation assay. HEK293 hcDAF-12 lit1-tk-luc reporter, luminescence; % of Δ7-dafachronic acid response. activation, % at 6.8 µM. 3,400 tested, 61% active. shares compounds with hcDAF12 agonist;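 active = mean activation across triplicate tests above the threshold derived from the earlier primary screen, cut at about 5.5% in these data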;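 also: 0% = DMSO only wells and 100% = 3 µM Δ7-dafachronic acid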
Active calls of the source: *; / = no result given.

SMILES	DAX1 inh-1	Wee1 degr inh	ssDAF12 agonist	hcDAF12 agonist	hgDAF12 agonist	DAX1 inh-2	LXRb hcDAF ctr	hcDAF12 conf
CCCCNC(=O)C1(C)CCCCN1C(=O)c1ccc2c(c1)C(C)(C)CCC2(C)C (centres undefined)	-2	/	-2	-3	1	/	/	/
O=C(Nc1nnc(-c2cccs2)s1)C1CC1	2	-1	0	0	2	1	/	/
O=C(O)c1ccccc1NC(=O)c1cc2ccccc2oc1=O	1	/	-1	2	2	1	/	/
O=C(Nc1ccccc1Cl)C(=O)c1cn(CC(=O)N2CCOCC2)c2ccccc12	1	/	0	7.6*	7	2	1	8.6*
Nc1cccc(-c2nc3ccccc3[nH]2)c1	2	2	-1	8.0*	8	1	0	5
Cc1ccc(NC(=O)Nc2cccc(C)n2)cc1	1	/	1.4*	14*	9	2	1	12*
CC1(C)Nc2ccccc2C(=O)N1c1ccc(Br)cc1	3	/	3.0*	6.8*	13*	9.2*	1	5
CC1(C(=O)NNC(=O)c2cccc([N+](=O)[O-])c2)CC1Br (centres undefined)	0	/	-1	0	0	0	/	/
O=C(NCc1cccs1)C(NS(=O)(=O)c1cccc2nsnc12)c1ccccc1 (centres undefined)	0	1	1	7.1*	-2	0	0	1
O=C(COc1ccccc1Cl)Nc1ccc(Cl)cn1	3	7	1.4*	9.0*	15*	2	1	11*
O=C(O)c1c(-c2ccccc2)cnc2ccccc12	-1	/	-1	-2	-3	2	/	/
Cn1c(CNc2ccccc2O)nc2ccccc21	0	-1	3.0*	8.4*	4	0	0	9.0*
COc1ccc([C@H]2N[C@]3(CCCN(Cc4ccc(F)cc4)C3=O)[C@H]3C(=O)N(C)C(=O)[C@@H]23)cc1	0	/	0	1	0	1	/	/
COc1ccc(N2C(=O)c3ccccc3NC(=O)C2C(=O)NCc2ccco2)cc1 (centres undefined)	1	/	-1	-1	2	/	/	/
Cc1ccc(-c2cn(-c3ccccc3)c(SCC(N)=O)n2)cc1C	2	-1	-1	0	7	0	/	/
Cc1ccc(-c2nc3cc(N)ccc3o2)cc1	3.6*	1	1	9.8*	13*	-1	2	9.2*
CCN1CCCC1CNC(=O)c1cc2ccc(OC)cc2[nH]1 (centres undefined)	1	/	0	6.6*	3	0	0	2
COc1ccc(-c2nc3n(c2C)Cc2ccccc2-3)cc1	1	1	2.2*	9.9*	12*	4	1	7.5*
CC(=O)Nc1sc2c(c1-c1nc3ccccc3s1)CN(C(C)C)CC2	-1	/	2.5*	14*	11*	1	2	17*
COc1ccc2oc(=O)c(/C(C)=N/Nc3nc(-c4cc(C)ccc4C)cs3)cc2c1	-1	8	-1	6.7*	-1	0	0	0
COc1cc(-c2cc(NC(C)=O)c3ncc(-c4cc(OC)c(OC)c(OC)c4)n3c2)cc(OC)c1OC	-2	/	-1	1	-6	/	/	/
Nc1cccn2c(-c3ccc(Cl)c(Cl)c3)cnc12	4.0*	5	1.1*	9.5*	10	3	1	13*
O=C(CCSc1nc2ccccc2o1)N1CCOCC1	0	-1	0	7.1*	1	1	0	3
Cc1ccc(NC(=O)COc2ccccc2)cc1Cl	/	/	/	/	/	0	/	/
Cc1ccc(NC(=O)CSc2cn[nH]n2)cc1	0	/	0	7.0*	1	0	0	1
Fc1ccc(NC2CCC23CCC(c2ccccc2)CC3)cc1C(F)(F)F (centres undefined)	/	/	-2	-2	1	/	/	/
